Results filed as inconclusive are left out. A number with no mark means an inactive call. The source made the active and inactive calls. Calls follow the shape of the dose curve; as a rule, active = well fitted curve in the direction sought with a large enough effect in the signal ratio; inconclusive = small, poorly fitted or top-dose-only effect, or a change in a side signal; inactive = no such curve, though single readings can be large or run the other way; the % refers to the signal ratio.
The compounds below were run against Tumor necrosis factor (Homo sapiens) (UniProt P01375) (assay: qHTS assay to identify small molecules that stimulate Tumor Necrosis Factor-alpha (TNF-alpha) secretion (AID 651757; also: 0% is about no effect)). Settings: Human cells, HTRF 665/615 ratio; series mostly up to 92.2 µM; activation (TNF-alpha secretion): at the top concentration.
Tumor necrosis factor (Homo sapiens), sequence (P01375 whole entry, looked up): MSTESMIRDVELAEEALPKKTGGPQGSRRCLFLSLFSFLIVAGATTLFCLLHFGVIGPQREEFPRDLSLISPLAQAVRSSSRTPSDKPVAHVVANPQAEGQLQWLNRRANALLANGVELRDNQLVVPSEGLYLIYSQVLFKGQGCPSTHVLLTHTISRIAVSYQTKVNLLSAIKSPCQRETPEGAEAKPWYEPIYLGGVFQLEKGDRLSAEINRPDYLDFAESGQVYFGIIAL
From the text: National Center for Advancing Translational Sciences [NCATS]
NIH Chemical Genomics Center [NCGC]
National Institutes of Environmental Health Sciences [NIEHS]
National Toxicology Program [NTP]
Tumor Necrosis Factor-alpha (TNF-alpha), a secreted cytokine, plays an important role in inflammatory diseases and immune disorders. TNF-alpha, a 17 kDa cytokine, is mainly secreted by activated macrophages and monocytes in response to several inflammatory and immunological stimuli. To study the effect of environmental chemicals on TNF-alpha secretion, a homogeneous TNF-alpha assay was developed using Time Resolved fluorescence (HTRF) technology based on Time Resolved Fluorescent Resonance Energy Transfer (TR-FRET) (Leister et al., Current Chemical Genomics, 5:21-29, 2011). This assay allows measuring TNF-alpha secreted from the cells in a 1536-well plate format.
THP-1 cells were dispensed at 3000 cells/5ul/well in 1536-well white solid plates. After addition of 23 nl of compound, positive controls and DMSO only, the assay plates were incubated at 37 C for 17 hrs, followed by addition of 5 uLof mixture of cryptate labeled and XL665 labeled anti-TNF-alpha antibodies. After the assay plates were incubated at room temperature for 3 hr, the plates were measured by an EnVision plate reader.

SMILES | activation (TNF-alpha secretion) | outcome
O=[N+]([O-])c1cccc2ccccc12 | 0.52% | –
c1nc[nH]n1 | 0.36% | –
CCCCCCCC(=O)Cl | -0.0841% | –
CCCCCCCCCc1ccc(O)cc1 | -0.142% | –
CNC(=O)O/N=C/C(C)(C)SC | -0.116% | –
O=[N+]([O-])c1ccc(Cl)c(Cl)c1 | -0.0398% | –
C=CC(=C)C | 0.0398% | –
ClC(Cl)=C(c1ccc(Cl)cc1)c1ccc(Cl)cc1 | – | inactive
C=CCc1ccc(OC)cc1 | -0.386% | –
Nc1ccccc1Cl | 1.07% | –
CC(C)(C)OO | – | inactive
C=C(C)C(=O)OCC1CO1 (stereo not given) | -0.741% | –
Clc1ccc2ccccc2c1 | 0.741% | –
ClC1=C(Cl)C2(Cl)C3C(Cl)C=CC3C1(Cl)C2(Cl)Cl (stereo not given) | 1.12% | –
COP(=S)(OC)Oc1ccc([N+](=O)[O-])cc1 | 0.462% | –
ClC(Cl)=C(Cl)C(Cl)=C(Cl)Cl | -0.342% | –
BrCCBr | -1.33% | –
Cc1ccc(O)c(C)c1 | 0.362% | –
C[C@H]1CCCC(=O)CCC/C=C/c2cc(O)cc(O)c2C(=O)O1 | – | inactive
Clc1cc(Cl)c(-c2cc(Cl)c(Cl)cc2Cl)cc1Cl | 0.463% | –

SMILES | activation (TNF-alpha secretion) | outcome
N#CCCCl | – | inactive
Brc1ccccc1 | 0.0984% | –
CC(Cl)Cl | 0.0782% | –
C=C(C)C#N | 0.427% | –
C=CCc1ccc2c(c1)OCO2 | 0.295% | –
c1ccc(-c2ccccc2)cc1 | -0.33% | –
CCOP(=S)(OCC)Oc1ccc([N+](=O)[O-])cc1 | – | inactive
CCOP(=S)(OCC)SCSC(C)(C)C | 0.253% | –
O=C(Cl)C(Cl)(Cl)Cl | -0.394% | –
O=NN(CCO)CCO | -0.286% | –
ClCBr | 0.179% | –
C=CC(=O)OCC | 0.0365% | –
C[N+](C)(C)Cc1ccccc1 | -0.13% | –
CCCC(=O)Cl | -1.07% | –
c1ccc(OP(Oc2ccccc2)Oc2ccccc2)cc1 | -0.0179% | –
Nc1c(Cl)c(Cl)nc(C(=O)O)c1Cl | 0.315% | –
CC(C)(OO)c1ccccc1 | -0.0625% | –
[O-][Br+2]([O-])O | – | inactive
COc1ccc(N)cc1 | – | inactive
ClC(Cl)=C(Cl)Cl | – | inactive

— PubChem BioAssay (NCATS)
